This passage reports growth results from PubChem BioAssay (NCI).

Test systems include SR leukemia; RPMI-8226 leukemia; OVCAR-8 ovarian; OVCAR-5 ovarian; OVCAR-4 ovarian; SK-OV-3 ovarian; IGROV1 ovarian; OVCAR-3 ovarian; HS 578T breast; NCI/ADR-RES ovarian; T-47D breast; MDA-MB-435 melanoma; SW-620 colon; MCF7 breast; HCT-116 colon; HCC-2998 colon; KM12 colon; BT-549 breast.
What all share (assay): NCI-60 one-dose screen, 48 h (100 = growth as untreated, 0 = no growth, -100 = all killed)
Conditions in all cases: 10 µM unless noted

Each structure is given as a SMILES string. “And” between values parts separate entries of the source, which are not always exact repeats. Equal values may be shown once. Compounds without any hit were thinned out: in the full panel of roughly 83,000, 20% have a hit.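 For each line, cells grew in 96-well plates with the test compound present at a single concentration for 48 hours.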 The source made the active and inactive calls. How the source made its calls: active means growth percent below 10; inactive means the rest.

`Nc1nc2ncc(CNc3ccc(C(=O)N[C@@H](CCc4nn[nH]n4)C(=O)O)cc3)nc2c(=O)[nH]1`: the growth in the test on SR leukemia was 95.6% (inactive); in the test on RPMI-8226 leukemia it was 106% (inactive) and 95.5% (inactive); in the test on OVCAR-8 ovarian, 106% (inactive) and 90.2% (inactive); in the test on OVCAR-5 ovarian, 88.3% (inactive) and 103% (inactive); in the test with OVCAR-4 ovarian, 100% (inactive) and 116% (inactive); in the test on SK-OV-3 ovarian, 103% (inactive) and 104% (inactive). Moreover, the growth in the test on IGROV1 ovarian is 99.6% (inactive) and 106% (inactive); in the test with OVCAR-3 ovarian, 98.6% (inactive) and 113% (inactive); in the test on HS 578T breast, 110% (inactive) and 95.3% (inactive); in the test on NCI/ADR-RES ovarian, 103% (inactive) and 101% (inactive); with T-47D breast, 103% (inactive) and 95.9% (inactive); with MDA-MB-435 melanoma, 101% (inactive) and 110% (inactive). For the same compound, the growth with SW-620 colon was 98.5% (inactive) and 104% (inactive); in the test with MCF7 breast it was 94.2% (inactive) and 93.7% (inactive); in the test with HCT-116 colon it was 94.1% (inactive) and 98.9% (inactive); with HCC-2998 colon, 99.2% (inactive) and 104% (inactive); in the test with KM12 colon, 94.5% (inactive) and 103% (inactive).
With `OC(COc1cccc2ccccc12)CN1CCN(c2ccc(Cl)cc2)CC1` (configuration not stated), the growth in the test on SR leukemia is 113% (inactive) and 75.2% (inactive); with RPMI-8226 leukemia it was 68.2% (inactive); with OVCAR-8 ovarian it was 79.8% (inactive) and 87.1% (inactive); in the test on OVCAR-5 ovarian, 84.1% (inactive) and 87.3% (inactive); in the test on OVCAR-4 ovarian it was 35.2% (inactive) and 92.1% (inactive); with SK-OV-3 ovarian, 88.8% (inactive) and 100% (inactive). In addition, the growth with IGROV1 ovarian was 103% (inactive) and 84.8% (inactive); in the test with OVCAR-3 ovarian, 83.2% (inactive) and 116% (inactive); in the test on HS 578T breast, 68% (inactive) and 116% (inactive); with NCI/ADR-RES ovarian it was 88.6% (inactive) and 83.4% (inactive); with T-47D breast, 71.2% (inactive) and 96.1% (inactive); in the test on SW-620 colon it was 71.7% (inactive) and 98.6% (inactive). Further, the growth was 83.6% (inactive) and 89.7% (inactive) in the test with MCF7 breast; 60.2% (inactive) and 83.4% (inactive) with HCT-116 colon; 94.2% (inactive) with HCC-2998 colon; 90% (inactive) and 113% (inactive) in the test with KM12 colon.
Regarding `CCOC(=O)Nc1ccc2c(c1)/C(=N\NC(N)=S)c1ccccc1-2`, the growth with SR leukemia is 47.2% (inactive) and 34.7% (inactive); in the test with RPMI-8226 leukemia, 22.3% (inactive); in the test with OVCAR-8 ovarian, 34.6% (inactive) and 55.5% (inactive); with OVCAR-5 ovarian, 105% (inactive) and 92% (inactive); with OVCAR-4 ovarian it was 61% (inactive) and 77.1% (inactive); with SK-OV-3 ovarian, 96.5% (inactive) and 93.2% (inactive). The growth is 93.5% (inactive) and 103% (inactive) in the test on IGROV1 ovarian; 48% (inactive) and 83.4% (inactive) in the test on OVCAR-3 ovarian; 69.9% (inactive) and 92.9% (inactive) in the test with HS 578T breast; 29.5% (inactive) and 45.6% (inactive) in the test with NCI/ADR-RES ovarian; 26.4% (inactive) and 31.3% (inactive) in the test on T-47D breast; 41.6% (inactive) and 82.6% (inactive) in the test with BT-549 breast. Also, the growth in the test on SW-620 colon is 80.7% (inactive) and 81.2% (inactive); in the test with MCF7 breast, 63% (inactive) and 70.6% (inactive); in the test on HCT-116 colon, 53.5% (inactive) and 71.4% (inactive); in the test with HCC-2998 colon, 60.9% (inactive) and 68.9% (inactive); with KM12 colon it was 40.4% (inactive) and 54.2% (inactive).
For `O[C@H](c1cc(C(F)(F)F)nc2c(C(F)(F)F)cccc12)[C@@H]1CCCCN1`, the growth in the test on SR leukemia is 11.7% (inactive); with RPMI-8226 leukemia it was 70.1% (inactive) and 79.2% (inactive); with OVCAR-8 ovarian it was 80.3% (inactive) and 64.2% (inactive); in the test on OVCAR-5 ovarian, 79.5% (inactive) and 69.3% (inactive); in the test with OVCAR-4 ovarian it was 69.7% (inactive) and 59.8% (inactive); in the test on SK-OV-3 ovarian it was 79.1% (inactive) and 74.6% (inactive). Further, the growth was 47.8% (inactive) and 46.4% (inactive) with IGROV1 ovarian; 68.1% (inactive) and 55% (inactive) in the test on OVCAR-3 ovarian; 65.7% (inactive) and 56.1% (inactive) in the test on NCI/ADR-RES ovarian; 43.6% (inactive) and 64% (inactive) with T-47D breast; 65.1% (inactive) and 74.8% (inactive) with BT-549 breast; 64.2% (inactive) and 69% (inactive) with MDA-MB-435 melanoma. Further, the growth in the test with SW-620 colon was 71% (inactive) and 74.1% (inactive); in the test on MCF7 breast, 21.3% (inactive) and 13.3% (inactive); in the test on HCT-116 colon it was 44.1% (inactive) and 45.2% (inactive); in the test with HCC-2998 colon, 74.5% (inactive) and 54.9% (inactive); in the test on KM12 colon, 50.7% (inactive) and 43.8% (inactive).
For the compound `CCCCCCCCCCCCCCCCOc1ccc(C)cc1`, the growth is 97.9% (inactive) in the test with SR leukemia; 118% (inactive) in the test with RPMI-8226 leukemia; 106% (inactive) with OVCAR-8 ovarian; 99.9% (inactive) with OVCAR-5 ovarian; 99.8% (inactive) in the test with OVCAR-4 ovarian; 108% (inactive) in the test with SK-OV-3 ovarian. In addition, the growth in the test with IGROV1 ovarian is 127% (inactive); with OVCAR-3 ovarian, 108% (inactive); in the test on NCI/ADR-RES ovarian, 103% (inactive); with BT-549 breast, 112% (inactive); in the test on MDA-MB-435 melanoma it was 111% (inactive); in the test with SW-620 colon, 101% (inactive). Also, the growth in the test on MCF7 breast is 102% (inactive); in the test on HCT-116 colon it was 108% (inactive); with HCC-2998 colon, 105% (inactive); in the test with KM12 colon, 108% (inactive).
As to `O=C1OC2(c3ccccc31)c1ccc(O)c(O)c1Oc1c2ccc(O)c1O`, the growth in the test on SR leukemia is -17.7% (active) and 101% (inactive); with RPMI-8226 leukemia, 113% (inactive) and 109% (inactive); with OVCAR-8 ovarian, 107% (inactive); with OVCAR-5 ovarian, 92.1% (inactive) and 115% (inactive); in the test with OVCAR-4 ovarian, 89.7% (inactive) and 108% (inactive); in the test with SK-OV-3 ovarian, 106% (inactive) and 98.8% (inactive). Besides, the growth with IGROV1 ovarian is 117% (inactive) and 124% (inactive); in the test with OVCAR-3 ovarian, 98.7% (inactive) and 107% (inactive); in the test on HS 578T breast it was 112% (inactive) and 132% (inactive); in the test on NCI/ADR-RES ovarian, 107% (inactive) and 104% (inactive); in the test on T-47D breast it was 106% (inactive) and 99.5% (inactive); with MDA-MB-435 melanoma it was 112% (inactive) and 130% (inactive). The growth is 105% (inactive) and 113% (inactive) with SW-620 colon; 109% (inactive) and 105% (inactive) in the test on MCF7 breast; 110% (inactive) and 102% (inactive) with HCT-116 colon; 104% (inactive) and 109% (inactive) in the test with HCC-2998 colon; 104% (inactive) and 113% (inactive) with KM12 colon.
Consider `C/C(=N\NC(=O)c1ccncc1)c1ccccc1O`, for which the growth with SR leukemia was 17.7% (inactive) and 16% (inactive); in the test on RPMI-8226 leukemia it was 38.2% (inactive); in the test with OVCAR-8 ovarian, 37.1% (inactive) and 10.9% (inactive); in the test with OVCAR-5 ovarian, 48.2% (inactive) and 51% (inactive); with OVCAR-4 ovarian it was 20% (inactive) and 22.5% (inactive); with SK-OV-3 ovarian, 45.6% (inactive) and 38.4% (inactive). In addition, the growth was 32.1% (inactive) and 19.1% (inactive) in the test with IGROV1 ovarian; 20.3% (inactive) and 12.6% (inactive) with OVCAR-3 ovarian; 18% (inactive) and 16.9% (inactive) in the test with NCI/ADR-RES ovarian; 30.8% (inactive) and 24.3% (inactive) in the test on T-47D breast; 52% (inactive) and 20.7% (inactive) in the test with BT-549 breast; 34.2% (inactive) and 42.3% (inactive) in the test on SW-620 colon. Besides, the growth with MCF7 breast was 13.2% (inactive) and 13.4% (inactive); in the test with HCT-116 colon, 5.77% (active) and 2.15% (active); in the test with HCC-2998 colon it was 25% (inactive) and 32.1% (inactive); in the test on KM12 colon, 31.9% (inactive) and 34.4% (inactive).
For `O=C(Nc1cccc(-n2ccc3c(NC(=O)c4ccccc4)nccc32)c1)c1ccc(Cl)c(C(F)(F)F)c1`, the growth in the test with SR leukemia was -21.7% (active) and 4.99% (active); in the test with RPMI-8226 leukemia it was -47.6% (active) and 32.3% (inactive); in the test with OVCAR-8 ovarian, 44.6% (inactive); in the test with OVCAR-5 ovarian, 16.2% (inactive) and 76.5% (inactive); with OVCAR-4 ovarian it was 6.88% (active) and 70.1% (inactive); in the test with SK-OV-3 ovarian, 11.8% (inactive) and 70.6% (inactive). Moreover, the growth in the test with OVCAR-3 ovarian was -86.6% (active) and 51.6% (inactive); in the test on HS 578T breast, 90.1% (inactive); in the test on NCI/ADR-RES ovarian, -33% (active) and 58.4% (inactive); with T-47D breast, -36.7% (active) and 88.1% (inactive); in the test on BT-549 breast it was -75.1% (active) and 76.7% (inactive); in the test with MDA-MB-435 melanoma it was -59% (active) and 54.9% (inactive). Further, the growth with SW-620 colon was -73.8% (active) and 48.8% (inactive); in the test on MCF7 breast it was -48.5% (active) and 37.4% (inactive); in the test with HCT-116 colon, -99.1% (active) and 32.4% (inactive); in the test on HCC-2998 colon, -27.9% (active) and 64.4% (inactive); in the test on KM12 colon, -54.5% (active) and 42.7% (inactive).
In the case of `Clc1nc(Oc2ccccc2)nc(-c2cn(-c3ccccc3)c3ccccc23)n1`, the growth in the test with SR leukemia is -31.7% (active); in the test on RPMI-8226 leukemia it was 49.1% (inactive); in the test on OVCAR-8 ovarian, 38.8% (inactive); in the test on OVCAR-5 ovarian it was 101% (inactive); in the test on OVCAR-4 ovarian, 98.8% (inactive); in the test on SK-OV-3 ovarian, 103% (inactive). Further, the growth is 7.87% (active) in the test with OVCAR-3 ovarian; 44.1% (inactive) in the test with HS 578T breast; 84.9% (inactive) in the test on NCI/ADR-RES ovarian; 89.8% (inactive) with T-47D breast; 96.9% (inactive) with BT-549 breast; 38.2% (inactive) in the test on MDA-MB-435 melanoma. For the same compound, the growth in the test on SW-620 colon is 12.4% (inactive); in the test with MCF7 breast, 88.5% (inactive); in the test with HCT-116 colon, 58.5% (inactive); in the test on HCC-2998 colon it was 74.4% (inactive); in the test on KM12 colon, 89.6% (inactive).
As for `COc1ccc(/C(C#N)=C/c2ccccn2)cc1`, the growth in the test with SR leukemia is 91.1% (inactive) and 87.7% (inactive); with RPMI-8226 leukemia it was 93.8% (inactive); in the test on OVCAR-8 ovarian, 103% (inactive) and 110% (inactive); with OVCAR-5 ovarian, 110% (inactive) and 107% (inactive); in the test on OVCAR-4 ovarian, 96.1% (inactive) and 93.9% (inactive); with SK-OV-3 ovarian, 111% (inactive) and 126% (inactive). For the same compound, the growth in the test with IGROV1 ovarian is 115% (inactive) and 113% (inactive); with OVCAR-3 ovarian, 110% (inactive) and 130% (inactive); in the test on NCI/ADR-RES ovarian, 101% (inactive) and 54.3% (inactive); in the test with T-47D breast, 88.7% (inactive) and 115% (inactive); in the test with BT-549 breast it was 103% (inactive); with MDA-MB-435 melanoma it was 97% (inactive) and 106% (inactive). Moreover, the growth is 112% (inactive) and 130% (inactive) in the test with SW-620 colon; 104% (inactive) and 102% (inactive) with MCF7 breast; 96.3% (inactive) and 104% (inactive) in the test on HCT-116 colon; 97.7% (inactive) and 103% (inactive) in the test with HCC-2998 colon; 101% (inactive) and 102% (inactive) in the test on KM12 colon.
